Results filed as inconclusive are left out. Activity calls are given as the source filed them. Unless noted, the call rests on the fitted dose curve.
How the values were obtained:
[1] = qHTS assay to identify small molecule agonists of the vitamin D receptor (VDR) signaling pathway - cell viability counter screen (AID 743224; active means well fitted curve in the direction sought with a large enough effect in the repeat runs; an effect the other way counts as inactive or inconclusive; further: nearly all actives have a fitted effect of over 50% in size; further: potency means the concentration at half of the fitted maximal effect; on activity change, negative = cytotoxicity: series mostly up to about 63 µM; on the % scale 0 is the no-effect control and ±100 the full control effect)
Summary of the method: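 Luminescence from CellTiter-Glo, read after 30 min at room temperature, reports viability of VDR-bla cells treated with compounds for 16 h at 37C in the wells used for the beta-lactamase FRET read.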

[2] = qHTS assay to identify small molecule agonists of the NFkB signaling pathway - cell viability counter screen (AID 1159515); further: nearly all actives have a fitted effect of over 55% in size; further: potency means the concentration at half of the fitted maximal effect; on activity, negative = cytotoxic: series mostly up to about 61 µM; on the % scale 0 is the no-effect control and ±100 the full control effect
Summary of the method: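 Luminescence from CellTiter-Glo (30 min, room temperature) gives viability, measured in the same wells as the beta-lactamase reporter read. Cells were NFkB-bla ME-180, 2,000 per well, treated 5 hr with compounds.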

[3] = qHTS assay to identify small molecule agonists of the endoplasmic reticulum stress response signaling pathway (AID 1159516; active means well fitted activation curve with a large enough effect in the signal ratio in the repeat runs, not every such curve was filed as active; the % refers to the signal ratio; further: potency means the concentration at half of the fitted maximal effect; on activation: on the % scale 0 is the no-effect control and ±100 the full control effect)
Summary of the method: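 Read-out is beta-lactamase cleavage of a FRET substrate (405 nm excitation; 460 and 530 nm emissions) in ESRE-bla HeLa cells after a 5 hr compound exposure at 37 C. Substrate incubation ran 2 hr at room temperature.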

[4] = qHTS assay to identify small molecule agonists of the endoplasmic reticulum stress response signaling pathway - cell viability counter screen (AID 1159517); further: nearly all actives have a fitted effect of over 50% in size; further: potency means the concentration at half of the fitted maximal effect
Summary of the method: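 Luminescence readout: CellTiter-Glo, 30 min RT, same wells as the ESRE-bla reporter read. HeLa ESRE-bla, 1,500 cells/well, o/n 37 C; cpd 5 hr 37 C/5% CO2.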

[5] = qHTS assay to identify small molecule agonists of the AP-1 signaling pathway - cell viability counter screen (AID 1159525); further: nearly all actives have a fitted effect of over 55% in size
Summary of the method: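 ME-180 AP-1-bla, 2500 cells/well, Opti-MEM + 0.5% dialyzed FBS; overnight 37 °C; cpd 15-pt titration, 5 h 37 °C; CellTiter-Glo 30 min RT; luminescence read; normalised to TOAB and DMSO controls.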

[6] = qHTS assay to identify small molecule agonists of the AP-1 signaling pathway (AID 1159526); further: on the % scale 0 is the no-effect control and ±100 the full control effect
[7] = molecular target: Retinoic acid receptor RXR-alpha (Homo sapiens) (UniProt P19793); assay: qHTS assay to identify small molecule agonists of the RXR signaling pathway (AID 1159527); further: nearly all actives have a fitted effect of over 35% in size; further: potency means the concentration at half of the fitted maximal effect
Sequence of Retinoic acid receptor RXR-alpha (Homo sapiens) (P19793 whole entry, looked up): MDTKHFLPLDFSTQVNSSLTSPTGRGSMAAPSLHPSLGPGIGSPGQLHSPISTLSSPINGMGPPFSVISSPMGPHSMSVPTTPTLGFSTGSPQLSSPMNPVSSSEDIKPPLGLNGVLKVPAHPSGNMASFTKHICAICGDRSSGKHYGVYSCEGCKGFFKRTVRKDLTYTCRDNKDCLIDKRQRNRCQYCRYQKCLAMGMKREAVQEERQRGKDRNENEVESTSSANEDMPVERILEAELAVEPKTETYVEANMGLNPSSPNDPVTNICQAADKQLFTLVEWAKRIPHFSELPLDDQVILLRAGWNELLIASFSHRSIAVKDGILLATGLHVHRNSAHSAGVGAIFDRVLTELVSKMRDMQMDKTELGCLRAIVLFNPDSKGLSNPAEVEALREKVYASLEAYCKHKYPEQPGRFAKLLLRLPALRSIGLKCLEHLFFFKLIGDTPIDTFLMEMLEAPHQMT
Summary of the method: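 Using 9-cis retinoic acid as the reference agonist, chemicals were tested in HEK 293T cells […] for 16 hr; substrate loading lasted 2 hr at room temperature.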

[8] = molecular target: Nuclear receptor ROR-gamma (Homo sapiens) (UniProt P51449); assay: qHTS assay to identify small molecule antagonists of the retinoid-related orphan receptor gamma (ROR-gamma) signaling pathway (AID 1159521; active means well fitted curve in the direction sought with a large enough effect in the repeat runs; an effect the other way counts as inactive or inconclusive; further: nearly all actives have a fitted effect of over 50% in size; further: potency means the concentration at half of the fitted maximal effect)
Summary of the method: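 Test compounds were applied to Tet-on RORγ CHO cells 2 h ahead of doxycycline hyclate (1 uM final). Luciferase reporter activity was quantified by luminescence after 16 h at 37 C and 5% CO2.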

[9] = qHTS assay to identify small molecule antagonists of the vitamin D receptor (VDR) signaling pathway - cell viability counter screen (AID 743225; active means well fitted curve in the direction sought with a large enough effect in the repeat runs; an effect the other way counts as inactive or inconclusive; further: on the % scale 0 is the no-effect control and ±100 the full control effect; nearly all actives have a fitted effect of over 50% in size)
Summary of the method: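 Compounds were pinned onto VDR-bla HEK 293T cells together with 1-alpha,25-dihydroxyvitamin D3 at 3 nM final. After 16 h at 37C and 5% CO2 plus the reporter readout, cell viability was measured by CellTiter-Glo luminescence (30 min, room temperature).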

[10] = qHTS assay to identify small molecule antagonists of the retinoid-related orphan receptor gamma (ROR-gamma) signaling pathway - cell viability counter screen (AID 1159520; active means well fitted curve in the direction sought with a large enough effect in the repeat runs; an effect the other way counts as inactive or inconclusive)
Summary of the method: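 Tet-on ROR gamma CHO cells (1,000/well) were plated 4 hr, given compounds in DMSO for 2 hr at 37 C, then induced with 1 uM final doxycycline for 16 hr. Viability was read as ATP by CellTiter-Glo luminescence after 30 min.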

ClCBr
inactive: Potency [1] | Potency [2] | Potency [3] | Potency [4] | Potency [5] | Potency [6] | Potency [7]

O=S1(=O)OCC2C(CO1)C1(Cl)C(Cl)=C(Cl)C2(Cl)C1(Cl)Cl (centres undefined)
active: Potency [1] 49 µM | Potency [8] 19.3 µM
inactive: Potency [2] | Potency [3] | Potency [4]

c1csc(-c2ccc(-c3cccs3)s2)c1
inactive: Potency [1] | Potency [9] | Potency [2] | Potency [4]
active: Potency [3] 49 µM | Potency [7] 21.9 µM

CN
inactive: Potency [9] | Potency [2] | Potency [3] | Potency [10] | Potency [8] | Potency [5] | Potency [6] | Potency [7]

COC(=O)c1cc(Oc2ccc(Cl)cc2Cl)ccc1[N+](=O)[O-]
inactive: Potency [1] | Potency [9] | Potency [2] | Potency [3] | Potency [4] | Potency [5] | Potency [6]
active: Potency [8] 54.5 µM

C#CCC1=C(C)C(OC(=O)C2C(C=C(C)C)C2(C)C)CC1=O (centres undefined)
inactive: Potency [1] | Potency [2] | Potency [3] | Potency [4] | Potency [5]

c1ccc(Nc2ccc(Nc3ccccc3)cc2)cc1
inactive: Potency [2] | Potency [3] | Potency [10] | Potency [8]

CNC(=O)CSP(=O)(OC)OC
inactive: Potency [1] | Potency [9] | Potency [2] | Potency [3] | Potency [4] | Potency [5] | Potency [6]

CCOP(=O)(Sc1ccccc1)Sc1ccccc1
inactive: Potency [1] | Potency [9] | Potency [2] | Potency [3] | Potency [4] | Potency [8] | Potency [5]

Nc1nc(N)nc(Cl)n1
inactive: Potency [1] | Potency [9] | Potency [2] | Potency [3] | Potency [10] | Potency [8] | Potency [5] | Potency [6] | Potency [7]

COc1ccc2[nH]cc(CCN(C(C)C)C(C)C)c2c1
inactive: Potency [1] | Potency [9] | Potency [2] | Potency [3] | Potency [4] | Potency [8] | Potency [5]

CCN(CC)CCc1c[nH]c2ccccc12
inactive: Potency [9] | Potency [2] | Potency [3] | Potency [4] | Potency [8] | Potency [5] | Potency [7]

CCOP(=S)(NC(C)C)Oc1ccccc1C(=O)OC(C)C (centres undefined)
active: Potency [8] 21.7 µM
inactive: Potency [1] | Potency [9] | Potency [2] | Potency [3] | Potency [4] | Potency [6]

COc1ccc2c3c1O[C@H]1[C@H](O)CC[C@H]4[C@@H](C2)N(C)CC[C@@]341
inactive: Potency [1] | Potency [9] | Potency [2] | Potency [3] | Potency [10] | Potency [8] | Potency [5] | Potency [6] | Potency [7]

CCOC(=O)CCN(SN(C)C(=O)Oc1cccc2c1OC(C)(C)C2)C(C)C
inactive: Potency [1] | Potency [9] | Potency [2] | Potency [3] | Potency [4] | Potency [5]
active: Potency [8] 30.6 µM

CC(=O)[O-].CC(=O)[O-].O.O.O.[Pb+2]
active: Potency [3] 0.0776 µM
inactive: Potency [9] | Potency [2] | Potency [4] | Potency [5] | Potency [6] | Potency [7]

CC(Cc1ccccc1)N(C)Cc1ccco1 (centres undefined)
inactive: Potency [1] | Potency [2] | Potency [3] | Potency [4] | Potency [5] | Potency [7]

FC(F)C(F)(F)OCC(Cn1cncn1)c1ccc(Cl)cc1Cl (centres undefined)
inactive: Potency [9] | Potency [2] | Potency [3] | Potency [4] | Potency [5] | Potency [6] | Potency [7]

O.O.O.O.O.O.O.O=S(=O)([O-])[O-].[Co+2]
inactive: Potency [1] | Potency [2] | Potency [3] | Potency [4] | Potency [5] | Potency [6] | Potency [7]

ClC(Cl)C(Cl)(Cl)Cl
inactive: Potency [1] | Potency [9] | Potency [2] | Potency [3] | Potency [4] | Potency [6] | Potency [7]

O=Cc1ccccc1
inactive: Potency [2] | Potency [3] | Potency [10] | Potency [8] | Potency [5] | Potency [6] | Potency [7]

CN(C)c1ccc(N)cc1
inactive: Potency [2] | Potency [3] | Potency [4]
active: Potency [1] 42.6 µM

Oc1cc(Cl)cc(Cl)c1
inactive: Potency [1] | Potency [9] | Potency [2] | Potency [3] | Potency [10] | Potency [8] | Potency [5] | Potency [6] | Potency [7]

Cc1ccccc1OP(=O)(Oc1ccccc1C)Oc1ccccc1C
inactive: Potency [9] | Potency [2] | Potency [3] | Potency [4]
active: Potency [8] 54.7 µM

COc1ccc2c(c1OC)C(=O)O[C@@H]2[C@H]1c2cc3c(cc2CCN1C)OCO3
inactive: Potency [1] | Potency [9] | Potency [2] | Potency [3] | Potency [10] | Potency [8] | Potency [5] | Potency [6] | Potency [7]

O=NN(CCO)CCO
inactive: Potency [1] | Potency [9] | Potency [2] | Potency [3] | Potency [4] | Potency [5] | Potency [6] | Potency [7]

O=C(N[C@@H]1N=C(c2ccccc2F)c2cccc3c2N(CC3)C1=O)c1cc2ccccc2[nH]1
inactive: Potency [1] | Potency [9] | Potency [2] | Potency [3] | Potency [4] | Potency [8] | Potency [5] | Potency [7]

CNN
inactive: Potency [1] | Potency [9] | Potency [2] | Potency [3] | Potency [4] | Potency [5] | Potency [6] | Potency [7]

CC(=O)[O-].CC(=O)[O-].CC(=O)[O-].[Sb+3]
inactive: activity change, negative = cytotoxicity [1] -16.2% [at 5.95 µM] | viability change, negative = cytotoxic [9] 0.879% [at 6.95 µM] | activity, negative = cytotoxic [2] -2.51% [at 6.95 µM] | activation [3] 3.53% [at 6.95 µM] | activity change, negative = cytotoxicity [4] -11.4% [at 6.95 µM] | activation [6] -1.15% [at 2.72 µM] | activation [7] -1.11% [at 2.71 µM]

Oc1ccc([C@H]2CNCc3c2ccc(O)c3O)cc1O
inactive: Potency [1] | Potency [2] | Potency [3] | Potency [4] | Potency [5] | Potency [6] | Potency [7]

CCC[CH2][Sn]([CH2]CCC)([O]C(C)=O)[O]C(C)=O
inactive: Potency [9] | Potency [3]
active: Potency [2] 11.1 µM | Potency [4] 1.97 µM | Potency [8] 0.0692 µM

Reference: PubChem BioAssay (Tox21)
